Values joined by “and” are separate entries in the source; they are usually repeats but may differ in a detail not shown here. Identical values can stand only once. Records with an inconclusive call do not appear. Active and inactive are the calls of the source. Calls follow the shape of the dose curve; as a rule, active = well fitted cell-killing curve with a large enough effect in the repeat runs; inconclusive = weak or mixed curves, or effect the other way; inactive = no such curve, though single readings can be large or run the other way.
Assay: qHTS assay for identifying genotoxic compounds that show differential cytotoxicity against isogenic chicken DT40 cell lines with known DNA damage response pathways - Rev3 mutant cell line (AID 743014); also: nearly all actives have a fitted effect of over 55% in size
Conditions: chicken DT40 Rev3-/- viability, CellTiter-Glo, 40 h; series mostly up to 68.4 µM; activity, negative = cytotoxicity: at the top concentration
Excerpt: National Center for Advancing Translational Sciences [NCATS]
NIH Chemical Genomics Center [NCGC]
U.S. Environmental Protection Agency [EPA]
National Institutes of Environmental Health Sciences [NIEHS]
National Toxicology Program [NTP]
U.S. Food and Drug Administration [FDA]
DNA repair pathways play a critical role in cellular homeostasis by repairing DNA damage induced by endogenous processes and xenobiotics. Isogenic chicken DT40 cell lines deficient in different DNA repair pathways can be used to identify genotoxic compounds and aid in characterizing the nature of the DNA damage induced. Two DNA repair-deficient cell lines with disrupted genes, Rad54/Ku70 or Rev3, were used to screen the Tox21 10K compound library. Possible genotoxicity was based on the presence of a significant increase in cytotoxicity in one or more of the DNA repair-deficient cell lines compared to that observed in the parental DNA repair-proficient cell line. CellTiter Glo viability assay (Promega, Madison, WI) was used to measure cell viability in these cells after compound treatment. This assay includes the data from the Rev3 mutant cell line.
Tox21 Assay Protocol Summary:
300 DT40 mutant cells in 5 uL/well were dispensed into white, solid-bottom 1536-well plates using a Multidrop Combi (ThermoFisher Scientific, Waltham, MA) dispenser. After the assay plates were incubated at 37 C/5% CO2 for approximately 0.5 hour, 23 nL of compounds dissolved in DMSO, positive controls or DMSO only was transferred into the assay plate by a pintool work station (Kalypsys, San Diego, CA). The assay plates were incubated at 37 C/5% CO2 for 40 hours. After 5 uL per well of CellTiter-Glo reagent was added into each well of the assay plates, the plates were incubated for 30 min at room temperature and the luminescence intensity of the plates was measured using a ViewLux (PerkinElmer, Shelton, CT) plate reader.
% is scaled to controls: 0 for no effect and ±100 for the full control effect; potency is read from the fitted curve at half-maximal effect.

Structure (SMILES) | Potency | activity, negative = cytotoxicity
Clc1ccc(C(Cl)(Cl)Cl)cn1 | 61.1 µM (active) | 
O=C(Cl)OCc1ccccc1 |  | 7.8% [at 95 µM] (inactive)
C=CC=O |  | 0.724% [at 95 µM] (inactive)
CCC1(c2cccc(O)c2)CCCCN(C)C1 (stereo not given) |  | 1.02% [at 31.4 µM] (inactive)
NCCOS(=O)(=O)O |  | 1.17% (inactive)
COc1cccc(C=O)c1 |  | -9.28% (inactive)
CCCCOC(C)=O |  | 1.79% [at 95 µM] (inactive)
CCOc1cc(OP(=S)(OC)OC)nc(CC)n1 |  | 13.4% (inactive)
CCSC(=O)Cl |  | -1.31% [at 95 µM] (inactive)
Cn1c(CCCC(=O)O)nc2cc(N(CCCl)CCCl)ccc21 | 3.35 µM (active) | 
CCCCCCCC(=O)Cl |  | 1.64% [at 95 µM] (inactive)
O=C/C=C/c1ccco1 |  | 0.614% (inactive)
NCC1(CC(=O)O)CCCCC1 |  | 5.75% [at 31.4 µM] (inactive)
C=C(Cl)CCl |  | 5.47% (inactive)
CC(C)(C)C(=O)Cl |  | -7.2% [at 95 µM] (inactive)
CNC(=O)NC(O)C(Cl)(Cl)Cl (stereo not given) |  | 9.43% (inactive)
CC(C)N(Cc1ccccc1)C(=O)C(C)(C)C | 68.6 µM (active) | 
C=CCc1cc(OC)c2c(c1)OCO2 |  | -0.376% [at 95 µM] (inactive)
COc1cccc([C@@]2(O)CCCC[C@@H]2CN(C)C)c1 |  | 14.6% (inactive)
CN(C)C1CCCCC1 |  | 2.72% (inactive)

Structure (SMILES) | Potency | activity, negative = cytotoxicity
CC(C)C(C)(N)C#N (stereo not given) |  | -0.551% (inactive)
C#CC(C)(C)O |  | -0.529% [at 95 µM] (inactive)
C[C@H]1CCCC(=O)CCC/C=C/c2cc(O)cc(O)c2C(=O)O1 | 16.6 µM (active) and 22.4 µM (active) | 
Cc1ccc(Cl)c(O)c1 |  | 2.57% (inactive)
CCC(C)(C#N)N=NC(C)(C#N)CC (stereo not given) |  | -2.37% (inactive)
O=C(CCl)NCO |  | -16.6% (inactive)
Cc1ccc2cc(C)ccc2c1 |  | -0.312% (inactive)
CCCCCCC1CCOC1=O (stereo not given) |  | 4.35% (inactive)
COc1ccc2c(C(=O)c3ccc(Cl)cc3)c(C)n(CC(=O)O)c2c1 |  | 5.75% (inactive)
C/C=C/CC#N |  | 11.3% [at 95 µM] (inactive)
C=C1C[C@@H]2[C@H](CC[C@]3(C)C(=O)CC[C@@H]23)[C@@]2(C)C=CC(=O)C=C12 | 11.9 µM (active) | 
CCN(CCO)CCn1c(Cc2ccccc2)nc2c1c(=O)n(C)c(=O)n2C |  | -2.04% (inactive)
CN(C)CCc1c[nH]c2cccc(OP(=O)(O)O)c12 |  | 4.7% (inactive)
O=c1[nH]c2ccccc2o1 |  | 6.09% (inactive)
COC(=O)[C@@H](N)CCCN/C(N)=N/[N+](=O)[O-] |  | 13.6% (inactive)
CC(Cl)(Cl)Cl |  | 7.06% (inactive)
CC(C)[C@]12CC(=O)[C@H](C)[C@H]1C2 |  | 0.369% (inactive)
ClC(Cl)(Cl)Cl | inactive | 
Oc1ccc2c3c1O[C@H]1[C@@H](O)C=C[C@H]4[C@@H](C2)NCC[C@@]341 |  | 3.78% [at 95 µM] (inactive)
CCCC[N+](=O)[O-] |  | 1.16% (inactive)
